Laboratory results: the supplement of paper PMC6555819

test system: PPARg:RXRa (NR concentration 180 nM, RXRa partner concentration 90 nM); test: PBM binding z-score (relative to random genomic background probes); higher = stronger binding; sequences stand for … in GC…GCGATTGACAGCGTAGAATGAAGG
Outline: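 Scanned fluorescence from custom Agilent 4×180K protein-binding microarrays was regression-normalized. Binding z-scores use random background probes as reference. Ligand-free nuclear receptor dimers were incubated on the arrays for 1 h and detected with antibodies against each partner (one per run).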

Point of comparison: CCGAGTAGGTTACGAGGTGGCATTCAGTGCGAAT, PBM binding z-score 1.79. Against it:
- TCGACTAGGTTACGGGGGCATTCAGGGATGAAGA — higher, 6.51
- CTATGTAGGTTAAGGGGGACATTCAGTTTGAAAG — higher, 8.82
- CCGAGTAGGTTAGGAGGGGGCATTCAGTGCGAAT — lower, 1.74
- CTGTGTAGGTTAAGGGGGTCATTCAGTTTGAAAG — higher, 6.19
- CTATGTAGGTTAAGGGGGTCACTCAGTTTGAAAG — higher, 8.64
- TCGAGTAGGTTAAGGGGGCATTCAGGGATGAAGA — higher, 5.19
- TCGAGTTGGTTACGGGGGCATTCAGGGATGAAGA — higher, 1.84
- TCGAGTAGTTTACGGGGGCATTCAGGGATGAAGA — lower, 1.11
- TCGAGTAGGTTACGGGGGCATGCAGGGATGAAGA — higher, 6.15
- CCGAGTAGGGTACGAGGGGGCATTCAGTGCGAAT — lower, 0.709
- CCGAGTAGGTTACGAGGGGGAATTCAGTGCGAAT — lower, 1.76
- CCGAGTAGGTTACAAGGGGGCATTCAGTGCGAAT — higher, 2.25
- CTATGTAGGTTAAGGGGATCATTCAGTTTGAAAG — higher, 5.97
- TCGAGTAGGTTACGGGCGCATTCAGGGATGAAGA — lower, 1.17
- TCGAGTAGGTTACGGGGGCATTTAGGGATGAAGA — higher, 6.04
- CTATGTAGGTTTAGGGGGTCATTCAGTTTGAAAG — higher, 4.01
- TCGAGTAGGTTACGGGGGCATTCCGGGATGAAGA — higher, 5.89
- TCGAGTAGGTTACCGGGGCATTCAGGGATGAAGA — higher, 2.79
- TCGAGTAGGTGACGGGGGCATTCAGGGATGAAGA — higher, 5.16
- CTATGTAGGGTAAGGGGGTCATTCAGTTTGAAAG — higher, 8.15
- CTATGTAGGTTCAGGGGGTCATTCAGTTTGAAAG — higher, 5.72
